High-throughput results deposited in PubChem BioAssay by National Center for Advancing Translational Sciences (NCATS).
Compounds with a hit are over-represented: about 8.9% of the library has one in this group of screens.
D3 ag = D3 dopamine receptor (human) agonism; 410,000 tested, 0.58% active; D3R DiscoveRx beta-arrestin cells, luminescence, 90 min; max activation, %; in the data active = max activation above about 30%; also: 0% is about no effect
Target sequence (P35462 whole entry, looked up): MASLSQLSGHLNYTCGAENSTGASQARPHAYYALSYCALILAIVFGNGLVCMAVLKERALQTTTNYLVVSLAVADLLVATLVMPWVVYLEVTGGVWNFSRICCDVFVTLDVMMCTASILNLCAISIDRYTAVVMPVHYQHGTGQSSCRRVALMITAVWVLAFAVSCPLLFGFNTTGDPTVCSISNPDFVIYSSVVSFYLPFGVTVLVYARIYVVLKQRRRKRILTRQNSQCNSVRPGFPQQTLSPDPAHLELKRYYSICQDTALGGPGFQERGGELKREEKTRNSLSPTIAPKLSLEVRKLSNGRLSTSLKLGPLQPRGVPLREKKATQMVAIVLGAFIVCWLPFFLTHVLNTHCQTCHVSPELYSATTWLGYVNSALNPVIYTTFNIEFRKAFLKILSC
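Agonist mode: compounds and dopamine controls were applied to plated cells for 90 min at 37 degrees C after an overnight attachment at 1500 cells/well. Luminescent read-out followed 30 - 60 minutes at room temperature with DiscoveRx detection reagent.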
D3 antag = antagonists of human D3 dopamine receptor | AID 652054 | P35462 | 360,000 tested, 2.5% active | D3R cells, DiscoveRx beta-arrestin luminescence, antagonist mode; stronger effect = lower value | max response, negative = inhibition, %; in the data active = max response below about -50%; inconclusive = no clear call, values can overlap the other calls; also: % is scaled to controls: 0 for no effect and ±100 for the full control effect
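Cells plated overnight at 1500 cells/well, then exposed to library compounds with dopamine controls for 90 minutes at 37 degrees C. DiscoveRx reagent added for 30–60 minutes at room temperature; luminescence read, quantitative HTS format.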
MCF10A rereplic = induces DNA re-replication in MCF 10a normal breast cells; MCF 10A DNA re-replication, Hoechst nuclear intensity, 48 h; Potency, µM (doses to about 46.1 µM), for inactives: top-dose activity, positive = re-replication, actives largely listed as activators; 350,000 tested, 2.9% active; AID 624296; also: potency is read from the fitted curve at half-maximal effect; % of control where 0% means no effect; nearly all actives have a fitted effect of over 50% in size
SW480 rerep = DNA re-replication induction in SW480 cells | SW480 DNA re-replication, Hoechst DNA content imaging, 48 h | 340,000 tested, 1.8% active | AID 624297 | Potency, µM (doses to about 46.1 µM), for inactives: at the highest dose re-replication activation, most hits filed as activators; also: potency is read from the fitted curve at half-maximal effect; % of control where 0% means no effect; nearly all actives have a fitted effect of over 55% in size
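Treated cells incubate 48 hr (37 C, 5% CO2), are stained 40 min with Hoechst, and nuclear fluorescence is enumerated; a rise in nuclei with high DNA signal marks re-replication.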
KB-V1 MDR tox = kills drug-selected multidrug resistant KB-V1 cells; Potency, µM (doses to about 46.1 µM), actives largely listed as cytotoxic; KB-V1 MDR cells viability, CellTiter-Glo, 72 h; AID 1347076; 400,000 tested, 3.4% active; also: potency is read from the fitted curve at half-maximal effect; % is scaled to controls: 0 for no effect and ±100 for the full control effect; nearly all actives have a fitted effect of over 60% in size
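Cytotoxicity via CellTiter-Glo luminescence after 72 h compound exposure at 37 degrees C. Cells: drug-selected KB-V1 line, DMEM phenol-red free plus 10% FBS. Compounds tested at multiple concentrations; normalized data fitted to concentration-effect curves.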
KB-3-1 cytotox = KB-3-1 parental cell cytotoxicity. Potency, µM (highest dose often 46.1 µM), hits mostly cytotoxic. 400,000 tested, 1.4% active. KB-3-1 viability, CellTiter-Glo ATP luminescence, 72 h; also: potency is read from the fitted curve at half-maximal effect; % is scaled to controls: 0 for no effect and ±100 for the full control effect; nearly all actives have a fitted effect of over 60% in size
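Cells are dispensed, compounds pinned in, plates held at 37 °C for 72 h, then CellTiter-Glo is added and luminescence read after 10 minutes. Cell line: parental KB-3-1 in phenol-red-free DMEM, 10% FBS.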
Numbers without * were called inactive; i = inactive; ? = inconclusive; / = not tested or not shown. Unless noted, calls follow the shape of the dose curve; as a rule, active = well fitted curve in the direction sought with a large enough effect; inconclusive = small, poorly fitted or top-dose-only effect, or another doubt; inactive = no such curve, though single readings can be large; an effect the other way counts as inactive or inconclusive.

SMILES	D3 ag	D3 antag	MCF10A rereplic	SW480 rerep	KB-V1 MDR tox	KB-3-1 cytotox
Nc1cc(=O)[nH]c(SCc2csc(-c3ccccc3)n2)n1	6	7	?	0%	16µM*	?
CCOc1ccc(C2C(=O)N(C3CCCCCC3)CC(=O)N2CCc2ccccc2)cc1OC (configuration not stated)	-14	/	/	/	/	/
CCCCCCCC/C=C\CCCCCCCC(=O)OC[C@@H](O)[C@H]1OC[C@H](O)[C@H]1O	9	/	/	/	/	/
O=C(CCl)Nc1c(C(=O)Nc2ccc3c(c2)OCCO3)oc2ccccc12	-2	-1	7.3µM*	?	?	?
NS(=O)(=O)c1ccc(N=Nc2c(-c3ccccc3)[nH]n(-c3nc(-c4ccccc4)cs3)c2=O)cc1	-32	-66*	?	2.9µM*	21µM*	?
CCN(CC)c1nc2c(S(=O)(=O)c3cccc(Cl)c3)nnn2c2ccsc12	-5	/	/	/	i	i
Cc1ccc(-c2noc(C(C)NS(=O)(=O)c3ccc(C)cc3)n2)cc1 (configuration not stated)	0	/	/	/	i	i
CCOc1ccc(CCNC(=O)c2cc(Nc3ccc(C)cc3C)nc3ccccc23)cc1OCC	-16	/	/	/	i	i
Cc1ccc(-c2cc(C(F)(F)F)c(C#N)c(SCC(=O)O)n2)cc1	4	5	11%	27%	i	i
Cc1ccc(Cl)cc1N1CCN(C(=O)COCc2cc(-c3ccc4c(c3)OCO4)on2)CC1	8	/	/	/	i	i
COc1ccc(OCC(O)CNC(=O)c2ccc(Br)cc2)cc1 (configuration not stated)	10	14	0%	-1%	4.1µM*	i
O=c1cc(-c2ccc(O)cc2)oc2c1ccc1ccccc12	-8	54	-2%	11%	i	i
COc1cc(C)c(C(C)C)cc1S(=O)(=O)n1cnc(C)c1	-1	1	?	5.2µM*	?	5.2µM*
COc1ccc(CCNC(=S)N2CCC(Cc3ccccc3)CC2)cc1OC	9	5	?	-2%	15µM*	?
Cn1nc(C(F)(F)F)c(-c2ccc(F)cc2)c1NC(=O)c1ccco1	4	-7	-2%	-4%	i	i
O=C1C(=C(I)I)c2ccccc2-c2ccccc21	-35	-100*	?	5.8µM*	15µM*	?
Cc1ccccc1C(=O)Nc1c(C)nc2ccccn2c1=O	-15	/	/	/	/	/
Cc1cccc(CN2C(=O)[C@H]3Cc4c([nH]c5ccccc45)C(C)(C)N3C2=O)c1	/	/	16µM*	?	?	?
Cc1cc(N(C)C)cc(C)c1C=O	/	/	/	/	i	i
Cc1ccc(S(=O)(=O)/N=C(\N)Nc2nc(C)c3ccc(C)cc3n2)cc1	13	-23	-5%	10%	i	i
CC(C)NC(=O)C1CCCN(S(=O)(=O)c2ccc3c(ccn3C)c2)C1 (configuration not stated)	7	/	/	/	i	i
CCN1CCN(CCNC(=O)c2ccc3c(c2)N(Cc2ccc(F)cc2)C(=O)/C(=C/c2ccccc2)S3)CC1	-33	-29	?	?	?	?
CCOC(=O)C1CCCN(c2cc(C)nc3cc(-c4ccc(Cl)cc4)nn23)C1 (configuration not stated)	6	26	-1%	-3%	i	i
Nc1[nH]c(=O)[nH]c(=O)c1N=Nc1ccccc1Cl	3	-20	23µM*	-9%	?	i
CCCCN(C)C(=O)C1CCN(Cc2ccc(OCc3ccccc3)cc2)CC1	-14	-68*	?	?	?	i
SMILES	D3 ag	D3 antag	MCF10A rereplic	SW480 rerep	KB-V1 MDR tox	KB-3-1 cytotox
Cc1ccc(NC(=S)N/N=C/c2ccc(OCCC(C)C)cc2)c(C)c1	-10	-13	?	-2%	16µM*	i
Cc1ccc(-n2nc(CO)c(C(=O)NCc3cccs3)n2)cc1C	12	/	/	/	/	/
O=C(NCc1ccccn1)C1CC(c2ccccc2O)=NO1 (configuration not stated)	6	8	-31%	1%	i	i
Cc1cccc(C(=O)Nc2ccn(C)n2)c1	4	10	-12%	18µM*	i	i
CCOC(=O)c1c(C)[nH]c(C)c1S(=O)(=O)N(C)CC(=O)NCc1ccc(Cl)cc1	-22	/	/	/	i	i
C=CCNc1nc(-c2ccccc2)c(C(=O)OCC)cc1C#N	-8	-8	15µM*	?	?	10µM*
CCC(C)(C)c1ccc(Oc2ccc(N)cc2)cc1	1	15	15µM*	18%	i	i
CC1CC(C)CN(CCOCCSc2ccccc2)C1 (configuration not stated)	-11	-73*	?	14%	i	i
[2H]c1c([2H])c([2H])c(-c2nc(N3CCCCCC3)sc2C(=O)c2ccccc2)c([2H])c1[2H]	-2	13	7.3µM*	?	i	i
CC(C)(C)Cc1nc2ccccc2n1CCc1ccccc1	-10	?	?	9%	18µM*	?
COc1ccc(-c2csc3ncnc(N4CCN(c5ccccc5Cl)CC4)c23)cc1	12	9	18µM*	?	?	?
Cc1ccccc1NC(=O)Cn1nnc(C(=O)NCc2cccs2)c1N	2	/	/	/	i	3.3µM*
Cc1ccc(CSc2nnc3[nH]c(=O)cc(-c4ccccc4)n23)cc1	-1	/	/	/	/	/
Cc1nc2sccn2c(=O)c1CCN1CCC(=C(c2ccccc2)c2ccc(F)cc2)CC1	/	/	5.2µM*	15%	/	/
CCCCN1C(=O)C(=O)c2cc(Cl)ccc21	-11	-120*	23µM*	?	?	?
Nc1ncnc2c1ncn2[C@@H]1O[C@H](CNC(=O)[C@@H](N)Cc2ccccc2)[C@@H](O)[C@H]1O	5	40	2%	10%	i	i
CN(C)c1ccc(/C=C/c2ccnc3c2ccc2c(/C=C/c4ccc(N(C)C)cc4)ccnc23)cc1	/	/	/	/	i	?
Cc1ccc(Cl)cc1-c1cc(C(=O)NCc2ccccc2)[nH]n1	-14	-51*	/	/	i	i
COc1ccc(C(=O)NNC(=S)NC(=O)c2cc(-c3ccccc3)nc3ccccc23)cc1	-9	-8	4%	?	i	?
COc1cc(C(=O)NN=Cc2ccc(N(C)C)cc2)cc(OC)c1OC	1	-13	/	/	3.7µM*	1.5µM*
Cc1ccc(C(c2sc3nc(-c4ccco4)nn3c2O)N2CCCC2)cc1 (configuration not stated)	3	/	/	/	i	i
